Data as given in ChEMBL document CHEMBL3988442, “University of Dundee, Small-Polar-MMV Screening Library” (2021).
For part of these data: Potency and affinity values are given separately.

How the values were obtained:
Design in all cases: scale not given: direction of the effect not stated beside the values
[1] = target: Protein translocase subunit SecA (Escherichia coli (strain K12)) (UniProt P10408); test: Assay to Identify E. coli SecA ATPase Inhibitors; format: functional; conditions: 30 µM
[2] = target: T1, Ubiquitin-activating enzyme e1, putative (Leishmania donovani (strain BPK282A1)) (UniProt E9BSI1); test: Leishmania donovani Ubiquitin Activating Enzyme (LdE1); format: functional; conditions: 30 µM
T1 sequence (whole entry): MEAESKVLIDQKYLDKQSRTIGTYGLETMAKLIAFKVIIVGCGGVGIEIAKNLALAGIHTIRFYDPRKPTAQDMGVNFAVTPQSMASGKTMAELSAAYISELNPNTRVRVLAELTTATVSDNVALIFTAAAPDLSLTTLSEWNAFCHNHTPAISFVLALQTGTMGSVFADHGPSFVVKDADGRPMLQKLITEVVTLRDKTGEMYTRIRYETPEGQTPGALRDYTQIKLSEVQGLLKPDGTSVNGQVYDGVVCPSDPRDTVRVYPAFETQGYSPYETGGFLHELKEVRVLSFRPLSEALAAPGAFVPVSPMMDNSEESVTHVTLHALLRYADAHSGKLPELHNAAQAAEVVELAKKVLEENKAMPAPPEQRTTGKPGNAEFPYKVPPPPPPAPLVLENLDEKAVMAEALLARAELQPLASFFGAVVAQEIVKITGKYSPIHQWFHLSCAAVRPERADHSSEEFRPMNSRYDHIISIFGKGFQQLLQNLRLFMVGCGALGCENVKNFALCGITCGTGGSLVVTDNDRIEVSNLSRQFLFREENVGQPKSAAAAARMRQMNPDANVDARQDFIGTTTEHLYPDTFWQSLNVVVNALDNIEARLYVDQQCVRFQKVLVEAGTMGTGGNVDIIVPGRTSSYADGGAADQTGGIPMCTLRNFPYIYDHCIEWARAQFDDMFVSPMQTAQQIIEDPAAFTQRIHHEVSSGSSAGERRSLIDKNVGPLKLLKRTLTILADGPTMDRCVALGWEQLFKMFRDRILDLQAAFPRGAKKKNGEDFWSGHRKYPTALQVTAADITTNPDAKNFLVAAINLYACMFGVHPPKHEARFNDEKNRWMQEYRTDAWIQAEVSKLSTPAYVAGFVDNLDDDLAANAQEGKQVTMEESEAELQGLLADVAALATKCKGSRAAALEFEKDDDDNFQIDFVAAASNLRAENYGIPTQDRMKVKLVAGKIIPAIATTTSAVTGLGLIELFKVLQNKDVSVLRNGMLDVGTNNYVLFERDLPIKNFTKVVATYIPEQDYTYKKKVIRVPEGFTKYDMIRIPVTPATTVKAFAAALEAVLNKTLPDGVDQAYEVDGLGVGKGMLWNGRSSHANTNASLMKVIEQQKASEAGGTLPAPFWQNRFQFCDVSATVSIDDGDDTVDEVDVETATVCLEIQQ

[3] = target: Sialic acid-binding Ig-like lectin 9 (Homo sapiens) (UniProt Q9Y336); test: Hs-Siglec9 ALPHAscreen SOP 20170721; conditions: 10 µM
Trypanosoma cruzi = test: Trypanosoma cruzi phosphomannomutase and mannose-1-phosphate guanylyltransferase assay; format: functional; conditions: 10 µM
[4] = target: T2, Arginase-2, mitochondrial (Homo sapiens) (UniProt P78540); test: in vitro enzyme assay to detect the production of urea directly proportional to the activity of Arginase II; format: functional; conditions: 33.3 µM; note: in the data most compounds retested in dose-response had high values
T2 sequence (whole entry): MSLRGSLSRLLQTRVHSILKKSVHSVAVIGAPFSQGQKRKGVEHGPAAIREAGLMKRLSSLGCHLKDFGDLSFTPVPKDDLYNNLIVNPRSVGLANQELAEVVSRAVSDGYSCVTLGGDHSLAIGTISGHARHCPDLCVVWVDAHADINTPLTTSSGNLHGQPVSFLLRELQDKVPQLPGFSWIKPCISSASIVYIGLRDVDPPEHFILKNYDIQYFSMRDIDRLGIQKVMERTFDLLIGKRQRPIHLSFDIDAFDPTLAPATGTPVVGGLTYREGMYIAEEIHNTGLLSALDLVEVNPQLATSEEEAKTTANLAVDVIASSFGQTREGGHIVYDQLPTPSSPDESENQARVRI

[5] = target: T3, Proteasome subunit beta (Trypanosoma cruzi) (UniProt O96673); test: Trypanosoma cruzi proteasome chymotrypsin-like activity (TcProtChymo) assay.; note: in the data most compounds retested in dose-response had high values; format: functional; conditions: 9.37 µM
T3 sequence (whole entry): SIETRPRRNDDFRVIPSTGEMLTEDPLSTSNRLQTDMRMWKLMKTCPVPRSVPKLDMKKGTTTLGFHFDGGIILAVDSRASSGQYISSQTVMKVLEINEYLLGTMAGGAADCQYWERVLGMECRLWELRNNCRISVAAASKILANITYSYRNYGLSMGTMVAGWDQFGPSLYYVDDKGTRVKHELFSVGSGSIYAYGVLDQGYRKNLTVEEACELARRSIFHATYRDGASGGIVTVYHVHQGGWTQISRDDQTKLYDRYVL

Homo sapiens = species on record: Homo sapiens; test: To identify inhibition of the IFN signalling (Jak-Stat) pathway via expression of an eGFP reporter gene under the control of an IFN-stimulated response element (ISRE) containing MxA promoter.; format: functional; conditions: 30 µM
[6] = target: T4, Tyrosyl-tRNA synthetase, putative (Trypanosoma cruzi (strain CL Brener)) (UniProt Q4DSP6); test: Trypanosoma cruzi tyrosyl tRNA synthetase (TcYRS) _High Tyrosine SOP; format: functional; conditions: 30 µM; note: in the data most compounds retested in dose-response had high values
T4 sequence (whole entry): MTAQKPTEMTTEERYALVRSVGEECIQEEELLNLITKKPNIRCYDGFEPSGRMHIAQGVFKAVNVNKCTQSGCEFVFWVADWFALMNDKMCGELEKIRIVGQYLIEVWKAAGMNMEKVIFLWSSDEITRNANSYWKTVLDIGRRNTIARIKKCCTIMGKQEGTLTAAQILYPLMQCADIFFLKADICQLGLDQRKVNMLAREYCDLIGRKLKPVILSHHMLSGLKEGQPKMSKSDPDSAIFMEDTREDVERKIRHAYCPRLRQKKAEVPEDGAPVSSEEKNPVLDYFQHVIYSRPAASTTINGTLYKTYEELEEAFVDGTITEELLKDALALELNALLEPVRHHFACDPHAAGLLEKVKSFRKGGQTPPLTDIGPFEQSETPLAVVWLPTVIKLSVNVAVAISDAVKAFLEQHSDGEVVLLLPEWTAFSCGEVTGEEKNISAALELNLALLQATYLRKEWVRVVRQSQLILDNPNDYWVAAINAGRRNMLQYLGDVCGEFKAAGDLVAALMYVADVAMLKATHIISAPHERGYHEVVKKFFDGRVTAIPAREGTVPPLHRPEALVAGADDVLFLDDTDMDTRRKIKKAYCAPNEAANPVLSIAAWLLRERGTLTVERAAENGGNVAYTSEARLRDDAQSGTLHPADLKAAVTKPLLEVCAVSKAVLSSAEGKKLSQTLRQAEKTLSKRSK

[7] = target: T4, Tyrosyl-tRNA synthetase, putative (Trypanosoma cruzi (strain CL Brener)); test: Trypanosoma cruzi tyrosyl tRNA synthetase (TcYRS) SOP; format: functional; conditions: 30 µM
[8] = target: Chromo domain-containing protein 1 (Saccharomyces cerevisiae (strain ATCC 204508 / S288c) (Baker's yeast)) (UniProt P32657); test: ScCHD-1 Enzyme Inhibition Assay; format: functional; conditions: 30 µM; note: in the data most compounds retested in dose-response had high values
Chromo domain-containing protein 1 (Saccharomyces cerevisiae (strain ATCC 204508 / S288c) (Baker's yeast)), sequence (P32657 whole entry, the tested form may be a part): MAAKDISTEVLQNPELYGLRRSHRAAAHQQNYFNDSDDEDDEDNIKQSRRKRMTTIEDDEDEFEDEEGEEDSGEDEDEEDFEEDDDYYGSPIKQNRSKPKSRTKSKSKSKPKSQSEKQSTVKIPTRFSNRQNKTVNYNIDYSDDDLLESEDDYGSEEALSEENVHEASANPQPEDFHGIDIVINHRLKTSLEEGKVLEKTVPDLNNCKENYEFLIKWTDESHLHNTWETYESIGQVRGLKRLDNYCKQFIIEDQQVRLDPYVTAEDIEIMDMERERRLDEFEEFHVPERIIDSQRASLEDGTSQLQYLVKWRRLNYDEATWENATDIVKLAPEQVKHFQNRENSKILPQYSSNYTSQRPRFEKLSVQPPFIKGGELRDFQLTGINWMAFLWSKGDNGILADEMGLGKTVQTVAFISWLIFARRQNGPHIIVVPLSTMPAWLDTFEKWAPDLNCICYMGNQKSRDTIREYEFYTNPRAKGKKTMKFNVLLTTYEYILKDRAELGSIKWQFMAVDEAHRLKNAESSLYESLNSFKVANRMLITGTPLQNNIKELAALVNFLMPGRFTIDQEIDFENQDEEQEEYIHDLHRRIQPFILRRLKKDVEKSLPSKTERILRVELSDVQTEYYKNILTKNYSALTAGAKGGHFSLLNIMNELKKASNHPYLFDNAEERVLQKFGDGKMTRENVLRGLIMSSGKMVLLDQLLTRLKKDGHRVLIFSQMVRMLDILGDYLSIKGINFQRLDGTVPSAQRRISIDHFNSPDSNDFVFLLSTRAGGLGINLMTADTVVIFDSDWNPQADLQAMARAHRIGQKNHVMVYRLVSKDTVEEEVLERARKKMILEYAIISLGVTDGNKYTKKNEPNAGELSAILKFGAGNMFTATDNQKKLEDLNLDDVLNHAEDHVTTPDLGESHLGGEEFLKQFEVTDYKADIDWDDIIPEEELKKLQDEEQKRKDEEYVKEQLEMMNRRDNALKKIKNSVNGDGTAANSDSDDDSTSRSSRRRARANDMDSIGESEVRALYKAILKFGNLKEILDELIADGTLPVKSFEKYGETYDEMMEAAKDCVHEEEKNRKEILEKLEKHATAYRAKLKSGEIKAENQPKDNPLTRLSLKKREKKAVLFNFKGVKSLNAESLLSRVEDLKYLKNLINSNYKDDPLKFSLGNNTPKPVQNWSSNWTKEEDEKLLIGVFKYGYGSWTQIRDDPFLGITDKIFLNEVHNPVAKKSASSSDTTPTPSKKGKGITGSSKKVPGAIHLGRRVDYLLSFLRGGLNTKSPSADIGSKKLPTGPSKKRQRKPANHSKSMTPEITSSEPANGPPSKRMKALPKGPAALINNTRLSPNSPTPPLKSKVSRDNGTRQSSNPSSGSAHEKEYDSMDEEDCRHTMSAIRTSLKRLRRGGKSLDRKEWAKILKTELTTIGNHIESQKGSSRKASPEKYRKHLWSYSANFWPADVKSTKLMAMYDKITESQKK

Protein translocase subunit SecA (Escherichia coli (strain K12)), sequence (P10408 whole entry): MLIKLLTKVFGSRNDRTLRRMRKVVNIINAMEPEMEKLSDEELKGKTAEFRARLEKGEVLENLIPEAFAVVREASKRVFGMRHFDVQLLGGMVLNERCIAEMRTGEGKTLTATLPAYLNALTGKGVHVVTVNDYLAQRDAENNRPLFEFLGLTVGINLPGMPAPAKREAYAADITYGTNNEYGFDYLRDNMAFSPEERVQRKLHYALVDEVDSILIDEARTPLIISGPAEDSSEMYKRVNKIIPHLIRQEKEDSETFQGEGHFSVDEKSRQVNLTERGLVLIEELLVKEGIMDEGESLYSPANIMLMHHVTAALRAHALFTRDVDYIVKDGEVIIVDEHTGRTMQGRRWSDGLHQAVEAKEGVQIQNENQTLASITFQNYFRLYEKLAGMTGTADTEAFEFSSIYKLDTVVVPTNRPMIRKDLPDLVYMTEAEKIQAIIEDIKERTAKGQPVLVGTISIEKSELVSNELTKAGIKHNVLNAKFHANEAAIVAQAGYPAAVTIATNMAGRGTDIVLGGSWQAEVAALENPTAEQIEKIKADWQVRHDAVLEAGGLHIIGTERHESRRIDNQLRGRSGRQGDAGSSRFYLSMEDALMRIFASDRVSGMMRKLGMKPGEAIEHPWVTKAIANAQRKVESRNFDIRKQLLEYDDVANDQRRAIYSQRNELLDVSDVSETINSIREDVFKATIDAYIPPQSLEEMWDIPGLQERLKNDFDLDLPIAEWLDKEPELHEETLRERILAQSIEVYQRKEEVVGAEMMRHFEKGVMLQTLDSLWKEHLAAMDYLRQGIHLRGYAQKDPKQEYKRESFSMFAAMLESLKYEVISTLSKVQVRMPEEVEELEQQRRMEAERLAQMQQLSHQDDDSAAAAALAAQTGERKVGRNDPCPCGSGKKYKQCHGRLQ
Sialic acid-binding Ig-like lectin 9 (Homo sapiens), sequence (Q9Y336 whole entry): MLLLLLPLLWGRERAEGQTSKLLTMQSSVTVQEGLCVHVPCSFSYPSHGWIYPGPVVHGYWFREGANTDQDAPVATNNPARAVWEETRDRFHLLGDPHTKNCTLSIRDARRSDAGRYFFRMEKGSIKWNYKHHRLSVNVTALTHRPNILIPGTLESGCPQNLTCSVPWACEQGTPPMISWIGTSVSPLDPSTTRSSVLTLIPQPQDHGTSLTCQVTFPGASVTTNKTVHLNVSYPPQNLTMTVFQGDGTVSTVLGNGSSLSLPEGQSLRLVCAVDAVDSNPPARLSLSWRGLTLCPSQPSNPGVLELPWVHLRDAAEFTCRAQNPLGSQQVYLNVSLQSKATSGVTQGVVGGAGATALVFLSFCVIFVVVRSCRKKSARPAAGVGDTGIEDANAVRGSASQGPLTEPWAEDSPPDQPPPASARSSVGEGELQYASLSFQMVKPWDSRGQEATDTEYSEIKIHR

Compound	Percent Effect [1]	Percent Effect [2]	Percent Effect [3]	Percent Effect (Trypanosoma cruzi)	Percent Effect [4]	Percent Effect [5]	Percent Effect (Homo sapiens)	Percent Effect [6]	Percent Effect [7]	Percent Effect [8]
O=C(Cc1csc(-c2nnc[nH]2)n1)N1CCCC1Cn1cccn1 (stereo not given)	-1.04%	8%	5.84%	-0.402%	-3.1%	8.74%	-1.78%	2.63%	5.13%	-9.48%
Cc1nn(C)c(Cl)c1CNCc1ccc(OCC(N)=O)cc1	-6.28%	10.7%	0.0227%	4.42%	2.22%	10.9%	16.6%	1.58%	12.8%	-10.2%
CCOCC1CN(Cc2cnn(C)c2)Cc2nn(C)cc21 (stereo not given)	0.939%	-3.9%	-4.11%	-5.36%	0.81%	10.2%	4.03%	-1.58%	0%	2.52%
CC1CCCCN1C(=O)CN1CCN(c2ccc3nncn3n2)CC1 (stereo not given)	-3.43%	15.4%	1.72%	7.42%	-0.82%	11.3%	6.75%	6.22%	13.2%	-7.79%
Cc1[nH]c(=O)c(C#N)cc1C(=O)N1C[C@@H](CN2CCCC2)C[C@H](CO)C1	-6.79%	-8.11%	-1.68%	-2.81%	3.85%	-5.82%	21.2%	-0.532%	-2.44%	2.93%
CCCn1nc2c(cc1=O)CN(CC(=O)Nc1nnc(C)s1)CC2	-7.9%	13%	10.3%	-3.92%	3.07%	11.8%	1.49%	2.94%	9.41%	-8.62%
CN(C)CC(=O)N1CCC2(CCN(Cc3ccccn3)C2=O)C1 (stereo not given)	-3.33%	-1.3%	-3.23%	-2.63%	-4.45%	12.6%	-1.64%	1.58%	7.69%	-2.1%
Cc1cc(CN(C)C(=O)c2ccc(Cl)c(S(C)(=O)=O)c2)no1	-9.03%	13.3%	7.77%	3.81%	-4.88%	9.41%	6.05%	1.58%	10.3%	-11.5%
COc1ccc(C(=O)N2CC[C@H](CO)[C@H](O)C2)c(C)c1	-7.05%	5.41%	10.7%	9.02%	16.4%	10.1%	0.399%	7.98%	9.76%	-7.71%
COc1ccc(C(C)NC(=O)Cn2ccc(=O)n(C)c2=O)cc1OC (stereo not given)	-2.49%	7.79%	11%	-2.8%	3.48%	9.65%	17.1%	8.82%	18.8%	-4.91%
CN(Cc1ccc(F)cc1)[C@@H]1CN(C(=O)c2cccs2)C[C@H]1O	-4.06%	17.3%	-0.715%	1.97%	-3.1%	17.6%	10.6%	5.29%	20%	-21.9%
CC(C)NC(=O)N1CCN(Cc2ccccn2)CC2(CC(=O)N(C)C2)C1 (stereo not given)	-6.73%	11.7%	1.64%	-0.563%	-2.28%	2.49%	13.5%	0%	0%	-7.79%
